For eight compounds, growth results are on record in PubChem BioAssay (NCI).

Values joined by “and” are separate entries in the source; they are usually repeats but may differ in a detail not shown here. Identical values can stand only once. This is part of a sample that, as a whole, favours compounds with a hit. Of some 83,000 tested, about 20% had one in any assay.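 Cell lines were cultured in 96-well plates, exposed to a single compound concentration, and assessed for percent growth 48 hours later.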 Where a structure was tested more than once in an assay, its records may differ in their call. Active and inactive are the calls of the source. Rule for the calls: active = growth percent below 10; inactive = the rest.

Among the test systems are RPMI-8226 leukemia; OVCAR-8 ovarian; OVCAR-5 ovarian; OVCAR-4 ovarian; SK-OV-3 ovarian; IGROV1 ovarian; OVCAR-3 ovarian; HS 578T breast; NCI/ADR-RES ovarian; SR leukemia.
Experiment in all cases: NCI-60 one-dose screen, 48 h (100 = growth as untreated, 0 = no growth, -100 = all killed)
Holding throughout (conditions): 10 µM

In the case of `C#CCN(Cc1ccc2nc(N)[nH]c(=O)c2c1)c1ccc(C(=O)NC(CCC(=O)O)C(=O)O)cc1` (stereo not given), the growth in the assay with RPMI-8226 leukemia was 51.3% (inactive); in the assay with OVCAR-8 ovarian, 39.3% (inactive); with OVCAR-5 ovarian, 107% (inactive); in the assay with OVCAR-4 ovarian, 103% (inactive); in the assay with SK-OV-3 ovarian it was 49.7% (inactive); with IGROV1 ovarian it was 109% (inactive). For the same compound, the growth is 67.2% (inactive) with OVCAR-3 ovarian, 88.9% (inactive) in the assay with HS 578T breast and 47.7% (inactive) in the assay on NCI/ADR-RES ovarian.

For `Cc1cc(N(CCOS(C)(=O)=O)CCOS(C)(=O)=O)ccc1C=Nc1ccc(-c2nc(Cc3ccccc3)sc2C)cc1`, the growth in the assay with SR leukemia was 23.4% (inactive); in the assay with RPMI-8226 leukemia, 62.3% (inactive); in the assay with OVCAR-5 ovarian, 67% (inactive); in the assay on SK-OV-3 ovarian, 3.43% (active); in the assay with IGROV1 ovarian, 11.4% (inactive); in the assay with OVCAR-3 ovarian it was 41.9% (inactive). For the same compound, the figures for the growth with HS 578T breast and in the assay with NCI/ADR-RES ovarian were 79.8% (inactive) and 40.7% (inactive), respectively.

With `O=[N+]([O-])c1cc[n+]([O-])cc1`, the growth in the assay with SR leukemia is 107% (inactive); in the assay with RPMI-8226 leukemia, 102% (inactive); in the assay on OVCAR-8 ovarian, 103% (inactive); in the assay with OVCAR-5 ovarian, 145% (inactive); in the assay with OVCAR-4 ovarian, 111% (inactive); with SK-OV-3 ovarian, 130% (inactive). In addition, the growth is 107% (inactive) with IGROV1 ovarian, 114% (inactive) in the assay on OVCAR-3 ovarian, 104% (inactive) with HS 578T breast and 103% (inactive) in the assay on NCI/ADR-RES ovarian.

Turning to `Cc1ccc(Sc2ccccc2N)cc1`, the growth in the assay on SR leukemia is 71.6% (inactive); in the assay with RPMI-8226 leukemia, 89.8% (inactive); with OVCAR-8 ovarian, 79.1% (inactive); in the assay with OVCAR-5 ovarian, 82.7% (inactive); in the assay on OVCAR-4 ovarian, 93.6% (inactive); in the assay on SK-OV-3 ovarian it was 94.9% (inactive). Moreover, the growth was 76.2% (inactive) with IGROV1 ovarian, 121% (inactive) in the assay with OVCAR-3 ovarian, 110% (inactive) with HS 578T breast and 84.3% (inactive) in the assay on NCI/ADR-RES ovarian.

On to `CN(C)CCOC1(Cc2ccc(Cl)cc2Cl)CCC(C(C)(C)C)CC1` (stereo not given), for which the growth in the assay with SR leukemia was -34.8% (active) and -29.5% (active); in the assay with RPMI-8226 leukemia, 11.6% (inactive) and -10% (active); with OVCAR-8 ovarian it was 36.5% (inactive) and -27.3% (active); with OVCAR-5 ovarian, 43.8% (inactive) and 5.22% (active); with OVCAR-4 ovarian, 36.1% (inactive) and 15.1% (inactive); in the assay on SK-OV-3 ovarian, 69.6% (inactive) and 57.8% (inactive). Besides, the growth with IGROV1 ovarian was 41.7% (inactive) and 25.3% (inactive); with OVCAR-3 ovarian it was 39.5% (inactive) and 11.1% (inactive); with HS 578T breast, 52.4% (inactive) and 49.6% (inactive); in the assay on NCI/ADR-RES ovarian, 27% (inactive) and 44.4% (inactive).

Regarding `CC1=CC(=C(c2ccc(N)cc2)c2ccc(N)cc2)C=CC1=N`, the growth in the assay on SR leukemia was 14.7% (inactive) and 24.8% (inactive); in the assay with RPMI-8226 leukemia it was -15.6% (active) and 33.4% (inactive); with OVCAR-8 ovarian, 6.23% (active) and 16% (inactive); in the assay with OVCAR-5 ovarian, 46.8% (inactive) and 53.3% (inactive); in the assay on OVCAR-4 ovarian it was 24.1% (inactive) and 33.7% (inactive); with SK-OV-3 ovarian, 38.2% (inactive). The growth was 70% (inactive) with IGROV1 ovarian; -35.6% (active) and 28.4% (inactive) in the assay on OVCAR-3 ovarian; 23.6% (inactive) and 89.5% (inactive) with HS 578T breast; 86.6% (inactive) and 101% (inactive) in the assay with NCI/ADR-RES ovarian.

Consider `C=C1C(=O)OC2CC1C(OC(C)=O)C/C(C)=C/CC/C(C)=C\CCC2(C)O` (stereo not given), for which the growth is -25.1% (active) with SR leukemia; -22.3% (active) in the assay with RPMI-8226 leukemia; 65.7% (inactive) with OVCAR-5 ovarian; -0.648% (active) in the assay on OVCAR-4 ovarian; 102% (inactive) with SK-OV-3 ovarian; 3.4% (active) in the assay on OVCAR-3 ovarian. In addition, the growth in the assay with HS 578T breast was 72% (inactive); in the assay with NCI/ADR-RES ovarian, 17.9% (inactive).

For the compound `COc1ccc(C(=O)C(CN(C)C)CN(C)C)cc1`, the growth with SR leukemia was -46.3% (active); in the assay with RPMI-8226 leukemia, 64.3% (inactive); with OVCAR-8 ovarian it was 41.1% (inactive); in the assay on OVCAR-5 ovarian, 116% (inactive); with OVCAR-4 ovarian, -93.8% (active); with SK-OV-3 ovarian it was 108% (inactive). The growth was 140% (inactive) in the assay on IGROV1 ovarian, -85% (active) in the assay with OVCAR-3 ovarian, 83% (inactive) in the assay with HS 578T breast and 101% (inactive) with NCI/ADR-RES ovarian.
